# Source: PubChem
# LDHA block = qHTS assay for inhibitors of human lactate dehydrogenase; activity change, % (values are at about 110 or 230 µM); purified LDHA, NADH/diaphorase-resazurin fluorescence; active compounds read low; 480,000 compounds, 0.15% hits; L-lactate dehydrogenase A chain (Homo sapiens), P00338; AID 1347041, 2019; in the data active = activity change below about -30%; inconclusive = mostly about -25% to -30%
#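 Human LDH5 at 2 nM final in Tris HCl pH 7.4 with 0.06 mM NADH and 0.2 mM pyruvate, reacted 5 minutes at room temperature. Remaining NADH coupled via diaphorase/resazurin; resorufin fluorescence read at 0 and 20 minutes, normalized to enzyme-free and DMSO wells.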
# EPAC2 ag = qHTS for Agonist of cAMP-regulated guanine nucleotide exchange factor 4 (EPAC2): primary screen; Potency, µM (doses to about 154 µM), hits mostly activators; AID 720711, 2013; 360,000 compounds, 0.079% hits; EPAC2 activation, biochemical qHTS; response scale: 100% = 6.5 mM cAMP response; also: nearly all actives have a fitted effect of over 50% in size
# Target sequence (Q8WZA2 whole entry, looked up): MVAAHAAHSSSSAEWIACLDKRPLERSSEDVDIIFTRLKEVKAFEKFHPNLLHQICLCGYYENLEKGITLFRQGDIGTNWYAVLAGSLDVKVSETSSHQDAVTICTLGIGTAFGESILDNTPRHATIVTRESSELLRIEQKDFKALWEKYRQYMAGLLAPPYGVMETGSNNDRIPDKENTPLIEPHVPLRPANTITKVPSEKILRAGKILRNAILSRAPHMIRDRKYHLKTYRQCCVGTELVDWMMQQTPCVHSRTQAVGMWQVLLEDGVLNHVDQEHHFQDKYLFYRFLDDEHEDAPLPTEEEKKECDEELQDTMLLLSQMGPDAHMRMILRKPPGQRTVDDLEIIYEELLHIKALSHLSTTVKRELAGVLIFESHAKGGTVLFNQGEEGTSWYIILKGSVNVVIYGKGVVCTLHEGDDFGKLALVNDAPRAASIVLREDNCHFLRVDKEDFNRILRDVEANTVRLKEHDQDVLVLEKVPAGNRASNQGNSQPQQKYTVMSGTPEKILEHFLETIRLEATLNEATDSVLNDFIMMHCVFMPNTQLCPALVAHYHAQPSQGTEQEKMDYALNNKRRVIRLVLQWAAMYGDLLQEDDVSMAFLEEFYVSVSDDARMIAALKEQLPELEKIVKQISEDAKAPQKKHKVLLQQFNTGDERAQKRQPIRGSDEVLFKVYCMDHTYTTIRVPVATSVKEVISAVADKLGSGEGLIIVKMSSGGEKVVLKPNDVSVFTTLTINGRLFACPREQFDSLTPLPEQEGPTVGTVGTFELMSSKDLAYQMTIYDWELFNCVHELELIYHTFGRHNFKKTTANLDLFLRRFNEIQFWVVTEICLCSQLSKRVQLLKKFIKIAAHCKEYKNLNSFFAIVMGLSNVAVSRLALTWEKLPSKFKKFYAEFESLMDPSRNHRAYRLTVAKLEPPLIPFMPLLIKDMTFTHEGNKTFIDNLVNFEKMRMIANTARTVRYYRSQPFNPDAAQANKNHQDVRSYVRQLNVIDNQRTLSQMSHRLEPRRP
#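 qHTS, titration series. 100 nM EPAC2 / 250 nM Rap1B-BODIPY-GDP / 50 uM GDP; RT; ex 480/em 540 nm, 5-min reads to 30 min. Norm. to 6.5 mM cAMP = activation.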
# EPAC1 agonist = qHTS for Agonist of cAMP-regulated guanine nucleotide exchange factor 3 (EPAC1): primary screen | EPAC1 agonist qHTS, biochemical assay; response scale: 100% = response to 6.5 mM cAMP | 360,000 compounds, 0.073% hits | Rap guanine nucleotide exchange factor 3 (Homo sapiens), O95398 | Potency, µM (series often up to 154 µM), usual class: activators; also: nearly all actives have a fitted effect of over 60% in size
#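 Normalized to 6.5 mM cAMP, activity reflects EPAC1-catalysed release of BODIPY-GDP from Rap1B, followed kinetically over 30 min at 480 nm excitation, 540 nm emission. Reaction contained 100 nM EPAC1, 250 nM Rap1B-BODIPY-GDP, 50 uM GDP.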
# USP1-UAF1 inh = Inhibitors of USP1/UAF1: Primary Screen. Potency, µM (doses to about 57.1 µM), hits mostly inhibitors. recombinant USP1/UAF1, Ub-Rhodamine cleavage fluorescence. AID 743255, 2014. Ubiquitin carboxyl-terminal hydrolase 1 (Homo sapiens), O94782. 390,000 compounds, 0.23% hits; also: nearly all actives have a fitted effect of over 60% in size
#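 In this screen, compounds sit with the deubiquitinase complex (1nM) for 15 min at room temperature before Ub-Rho is added at 150nM final. Fluorescence rise is then followed for 6 reads every 60 seconds.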
# EPAC1 antagonist = qHTS for Antagonist of cAMP-regulated guanine nucleotide exchange factor 3 (EPAC1): primary screen; Rap guanine nucleotide exchange factor 3 (Homo sapiens), O95398; Potency, µM (titrated, usually from 115 µM), usual class: inhibitors; EPAC1 GEF assay, Rap1b-BODIPY-GDP exchange fluorescence; AID 720709, 2013; 360,000 compounds, 0.14% hits; also: nearly all actives have a fitted effect of over 50% in size
# EPAC2 antagonist = qHTS for Antagonist of cAMP-regulated guanine nucleotide exchange factor 2 (EPAC2): primary screen | Rap guanine nucleotide exchange factor 4 (Homo sapiens), Q8WZA2 | EPAC2 GEF exchange of Rap1B-BODIPY-GDP, fluorescence | Potency, µM (series often up to 114 µM), hits mostly inhibitors | 360,000 compounds, 0.18% hits; also: nearly all actives have a fitted effect of over 45% in size
# Hits are given with their value; . = inactive; ? = inconclusive; / = not tested or not shown. Rows were chosen to be rich in hits. Some 0.56% of all compounds tested hit in one or more screens of this group. Unless noted, calls follow the shape of the dose curve; as a rule, active = well fitted curve in the direction sought with a large enough effect; inconclusive = small, poorly fitted or top-dose-only effect, or another doubt; inactive = no such curve, though single readings can be large; an effect the other way counts as inactive or inconclusive.
SMILES,LDHA block,EPAC2 ag,EPAC1 agonist,USP1-UAF1 inh,EPAC1 antagonist,EPAC2 antagonist
Cc1c(C(=O)O)oc2c(C)cccc12,.,/,/,/,/,/
Cc1nc2ccccc2c(=O)n1/N=C/c1ccc(O)c(O)c1O,.,.,.,.,?,.
Cc1ccc2cccc(Oc3ncnc4scc(-c5ccccc5)c34)c2n1,.,.,.,.,.,.
CN(Cc1ccc2c(c1)OCO2)C(=O)c1nn(-c2ccccc2)c(=O)c2ccccc12,-35,/,/,/,/,/
CCCCOc1ccc(NC(=O)c2cccc(OCCC)c2)c2cccnc12,.,/,/,/,/,/
Cc1ccc(Nc2c(-c3ccccn3)nc3cccc(C)n23)cc1,.,.,.,.,.,32µM
CCCCS(=O)(=O)CCOCCS(=O)(=O)CCCC,.,/,/,/,/,/
O=C(Nc1ccc(S(=O)(=O)Nc2nccs2)cc1)c1cc(-c2ccccn2)nc2ccccc12,.,.,.,.,71µM,.
COc1ccccc1Nc1cc2cc(Br)ccc2c(=O)[nH]1,.,.,.,4.47µM,?,.
COc1ccc(CNC(=O)Nc2ccc(C)cc2C)cc1,.,.,.,.,.,.
C[C@@H]1CN([C@H](C)CO)C(=O)CCCn2cc(nn2)CO[C@H]1CN(C)S(=O)(=O)c1ccc2c(c1)OCCCO2,-30,.,.,.,.,.
CCCCN(CCCC)S(=O)(=O)c1ccc(C(=O)Nc2sc3c(c2C(N)=O)CCN(CC)C3)cc1,.,/,/,?,/,/
Cc1cccc(OCC(=O)Nc2ccccc2N2CCCCC2)c1C,.,.,.,.,.,.
CN(C1=C(NC(=O)c2ccccc2)C(=O)c2ccccc2C1=O)C1CCS(=O)(=O)C1 (stereo unspecified),.,.,.,10µM,.,.
Cc1ccc(NC(=S)Nc2ccc(F)cc2)c(C)c1,.,.,.,.,.,.
Cc1[nH][nH]c(=O)c1C(c1ccc(-c2cccc(Cl)c2)o1)c1c(C)[nH][nH]c1=O,.,.,.,28µM,?,?
Cn1c(=O)c(/C=C/c2ccc(F)cc2)nc2ccccc21,.,.,.,.,.,.
CCc1nc(NC(CC)CO)c(C#N)c2c1CCCC2 (stereo unspecified),-34,/,/,/,/,/
CC(=O)NC1=C(NC2CCS(=O)(=O)C2)C(=O)c2ccccc2C1=O (stereo unspecified),.,.,.,?,.,.
COc1ccc(NC(=O)c2sc3nc(Cc4ccccc4)cc(C(F)(F)F)c3c2N)cc1OC,.,.,.,.,?,.
Cc1ccc2cccc(Oc3ncnc4scc(-c5ccc(Cl)cc5)c34)c2n1,.,.,.,14µM,.,.
Oc1c(C=Nc2cccnc2)sc2ccccc12,.,.,.,.,.,.
O=C1C(O)=C(O)C(=O)c2ccccc21,.,.,.,16µM,?,?
CCCCCCCCN1C(=O)[C@H](CC(=O)NCc2ccc(OC)c(OC)c2)C[C@@]2(C(=O)OC)CCCCC=C12,.,.,.,/,.,38µM
CSc1ccccc1NC(=O)CN(C)CC(=O)Nc1c(F)cccc1F,-55,.,.,.,.,.
SMILES,LDHA block,EPAC2 ag,EPAC1 agonist,USP1-UAF1 inh,EPAC1 antagonist,EPAC2 antagonist
COc1ccc(Br)cc1CN1CCCCCCC1,-30,.,.,.,.,.
O=C(CSc1ncnc2[nH]ncc12)Nc1cccc(Oc2ccccc2)c1,.,32µM,89µM,.,?,.
O=C(Nc1ccccc1C(F)(F)F)c1c(Cl)cccc1Cl,.,/,/,/,/,/
O=C1c2ccccc2-c2onc3ccc(N4CCCC4)c1c23,.,.,.,14µM,.,.
COc1cc(NS(=O)(=O)c2ccc(NC(=O)c3ccc(OC)c(Br)c3)cc2)nc(OC)n1,-49.8,/,/,.,/,/
CCCOC(=O)c1ccc(Nc2nc(C(=O)OCC)nc3ccccc23)cc1,-34,/,/,/,/,/
O=C(CSc1ccccc1)NCC(c1ccco1)N1CCCCC1 (stereo unspecified),.,.,.,.,.,.
O=C(NN1CCOCC1)c1ccn(COc2c(Cl)cccc2Cl)n1,.,/,/,/,/,/
COc1ccc(S(=O)(=O)NCc2nc3nc(C)cc(C)n3n2)cc1OC,.,.,.,.,.,.
COc1ccc(Cl)cc1NC(=O)/C(C#N)=C/c1coc2c(Cl)cc(Cl)cc2c1=O,.,/,/,/,/,/
CC(=O)c1cccc(-c2ccc3c(=O)[nH]c(Nc4ccccc4)cc3c2)c1,.,.,.,3.16µM,50.1µM,.
O=C(c1cccc(-n2cccc2)c1)N1CCN(S(=O)(=O)c2ccccc2)CC1,.,.,.,.,79µM,.
CC(=O)[C@@H]1[C@@H]2C(=O)N(Cc3ccccc3)C(=O)[C@@H]2C2c3ccccc3C=CN21 (stereo partly specified),.,.,.,18µM,.,.
Cc1[nH][nH]c(=O)c1C(c1ccc(-c2cccc(C(=O)O)c2)o1)c1c(C)[nH][nH]c1=O,.,.,.,?,.,.
O=C1/C(=C/c2ccccc2Br)CCc2ccccc21,.,/,/,/,/,/
O=C(NC1(O)C(=O)c2ccccc2C1=O)c1c(Cl)cccc1Cl,.,.,.,28µM,50µM,?
O=[N+]([O-])c1ccc(Nc2ccccc2)c2nonc12,.,.,.,?,.,.
CCCC[C@@]1(C2CCCC2)Cc2cc(OCC(=O)O)c(Cl)c(Cl)c2C1=O,.,.,.,.,.,45µM
NC(=O)c1c(NC(=O)c2ccccc2)sc2c1CCN(Cc1ccccc1)C2,.,89.1µM,.,8.91µM,.,.
Cc1cc([N+](=O)[O-])ccc1N1C(=O)c2ccc(C(=O)Nc3ccccc3C(=O)O)cc2C1=O,.,.,.,.,.,.
O=C1c2ccccc2-c2ccccc21,.,/,/,/,/,/
CC1=NN(c2ccccc2)C(=O)/C1=C\c1c(C)[nH]n(-c2ccccc2)c1=O,.,.,.,.,.,.
Cc1cccc(NC(=O)CSCC(=O)N(C)CCOc2ccc(Cl)cc2)c1,.,.,50µM,.,.,.
CCOC(=O)c1cnc2c(Cl)cccc2c1Nc1ccc(C(=O)OC)cc1,.,/,/,/,/,/
O=c1[nH]c(Nc2ccccc2)cc2cc(Br)ccc12,.,.,.,1.12µM,?,.
O=C(O)CSc1cc(NS(=O)(=O)c2ccc(Cl)cc2)c2ccccc2c1O,.,?,.,25µM,?,79µM
